Source: PubChem
The list is not random: actives were taken first. Their share in the collection is about 5.9%.
KB-V1 cytotox = KB-V1 MDR subline cytotoxicity | KB-V1 MDR cells viability, CellTiter-Glo, 72 h | Potency, µM (doses to about 46.1 µM), hits mostly cytotoxic | hit rate 3.4% among 400,000; note: % is set by controls: 0 for no effect and ±100 for the full control effect; nearly all actives have a fitted effect of over 60% in size
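Cytotoxicity via CellTiter-Glo luminescence after 72 h compound exposure at 37 degrees C. Cells: drug-selected KB-V1 line, DMEM phenol-red free plus 10% FBS. Compounds tested at multiple concentrations; normalized data fitted to concentration-effect curves.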
HepG2 tox-1 = kills HepG2 cells in TGF-b inhibitor counter-screen | HepG2 CAGA-GFP viability, ATP luminescence, 18 h | Potency, µM (series often up to 46.1 µM), for inactives: at the top dose activity change, negative = cytotoxicity, most hits filed as cytotoxic | hit rate 0.76% among 410,000
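HepG2 CAGA-GFP cells (1000/well, DMEM with 1% FBS) received compound, then TGF-beta at 500 pg/mL final, and were incubated 18 hours at 37 degrees C. Viability was read by CellTiter-Glo luminescence. Media-only wells were set as complete cell-killing and DMSO as no toxicity.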
ATXN viability = reduces viability in counter-screen for ATXN expression inhibitors. Potency, µM (series often up to 56.7 µM), hits mostly cytotoxic. S2 cells (HEK-293 line with an ATXN2-luciferase reporter) viability, CellTiter-Fluor protease fluorescence, 24 h. AID 651635. hit rate 0.49% among 400,000; note: nearly all actives have a fitted effect of over 40% in size
TGFb inhibitor = TGF-b pathway inhibition. HepG2 CAGA-GFP TGF-b/SMAD3 reporter, GFP fluorescence, 18 h; TGF-beta stimulated, 500 pg/mL final. AID 588855. hit rate 1.2% among 410,000. Potency, µM (top dose mostly 46.1 µM), without a hit: at the highest dose activity, negative = inhibition, actives largely listed as inhibitors; note: % is set by controls: 0 for no effect and ±100 for the full control effect; nearly all actives have a fitted effect of over 65% in size
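First, reporter cells (HEPG2 CAGA-GFP) rested 2 h at 37 degrees C. Next, compounds were pinned in and TGF-beta added to 500 pg/mL final. After 18 h, GFP was imaged per cell and summed per well.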
ATXN2 expr inh = ATXN2 expression inhibition | HEK-293 ATXN2-luciferase reporter, luminescence, 24 h | Potency, µM (top dose mostly 57 µM), for the others: at the top dose activity change, negative = inhibition, actives largely listed as inhibitors | hit rate 0.72% among 360,000; note: % is set by controls: 0 for no effect and ±100 for the full control effect; nearly all actives have a fitted effect of over 55% in size
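ATXN2-luciferase reporter cells (luciferase flanked by upstream and downstream ATXN2 gene portions) were treated 24 h at 37 °C with compounds at up to 57 uM. SteadyGlo luminescence gave expression; GF-AFC fluorescence gave viability.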
KB-3-1 cytotox = kills parental KB-3-1 adenocarcinoma cells. KB-3-1 viability, CellTiter-Glo ATP luminescence, 72 h. Potency, µM (doses to about 46.1 µM), actives largely listed as cytotoxic. hit rate 1.4% among 400,000. AID 1347075; note: % is set by controls: 0 for no effect and ±100 for the full control effect; nearly all actives have a fitted effect of over 60% in size
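Screening of KB-3-1 cells (DMEM, 10% FBS, phenol-red free) ran from lowest to highest compound concentration; after 72 h at 37 °C viability was read luminescently and curves fitted.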
TGFb CAGA inh = TGF-b pathway inhibition, cherry-pick retest. shares compounds with TGFb inhibitor. HepG2 CAGA-GFP TGF-b reporter, GFP fluorescence, 18 h; cells stimulated with TGF-beta, 500 pg/mL. Potency, µM (titrated, usually from 46.1 µM), inactives show at the top dose activity, negative = inhibition, hits mostly inhibitors. hit rate 63% among 1,600; note: % is set by controls: 0 for no effect and ±100 for the full control effect; nearly all actives have a fitted effect of over 65% in size
HepG2 tox-2 = toxic to HepG2 cells in TGF-b counterscreen | shares compounds with TGFb inhibitor | HepG2 CAGA-GFP viability, ATP luminescence, 18 h; cells stimulated with TGF-beta, 500 pg/mL | Potency, µM (highest dose often 46.1 µM), inactives show at the highest dose activity, negative = cytotoxicity, most hits filed as inhibitors | hit rate 27% among 1,600 | AID 720535; note: % is set by controls: 0 for no effect and ±100 for the full control effect; nearly all actives have a fitted effect of over 70% in size
TGFb CCL64 inh = blocks TGF-b signaling in CCL64 reporter cells; Potency, µM (titrated, usually from 46.1 µM), for inactives: at the top dose activity, negative = inhibition, most hits filed as inhibitors; shares compounds with TGFb inhibitor; hit rate 41% among 1,600; AID 720536; CCL64 CAGA-GFP reporter, TGF-b stimulated, GFP fluorescence, 18 h; note: nearly all actives have a fitted effect of over 65% in size
TGFb COP inh = TGF-b inhibition validated with COP promoter; shares compounds with TGFb inhibitor; HepG2 COP-GFP TGF-b reporter, GFP fluorescence, 18 h; cells stimulated by added recombinant TGF-beta; Potency, µM (series often up to 46.1 µM), for the others: top-dose activity, negative = inhibition, hits mostly inhibitors; hit rate 3% among 1,600; note: nearly all actives have a fitted effect of over 70% in size
* = called active by the depositor; i = inactive; ? = inconclusive; . = no result shown. Calls come from the whole dose curve; as a rule, active = well fitted curve in the direction sought with a large enough effect; inconclusive = small, poorly fitted or top-dose-only effect, or another doubt; inactive = no such curve, though single readings can be large; an effect the other way counts as inactive or inconclusive. Potency is the fitted concentration of half-maximal effect.

SMILES | KB-V1 cytotox | HepG2 tox-1 | ATXN viability | TGFb inhibitor | ATXN2 expr inh | KB-3-1 cytotox | TGFb CAGA inh | HepG2 tox-2 | TGFb CCL64 inh | TGFb COP inh
COc1ccc2c(c1)sc1nc(-c3ccccc3)cn12 | ? | -69% | i | 10µM* | ? | 2.3µM* | ? | ? | 15µM* | -15%
CN(CC(=O)Nc1cccc(F)c1)C(=O)c1ccc(OCc2ccccc2)cc1 | i | -19% | i | -17% | . | i | . | . | . | .
CCCCNC(=O)c1onc(CSc2cccc(OC)c2)c1C(=O)NCCCC | ? | -3% | i | ? | 2% | i | . | . | . | .
CCN(CC)C(=O)CSc1nnc2nnc3cc(Cl)ccc3n12 | ? | -86% | i | 4µM* | -21% | ? | 23µM* | 23µM* | ? | ?
O=c1cc(O)c(-c2ccc(Cl)cc2)c(Cl)[nH]1 | i | -5% | i | -8% | -10% | i | . | . | . | .
CN(Cc1cccc(Cl)c1Cl)C(=O)c1cccc(S(=O)(=O)N2CCN(Cc3ccccc3)CC2)c1 | i | -1% | ? | 8.9µM* | -23% | ? | 10µM* | ? | ? | 13%
O=C(O)c1ccc(CNCc2ccccc2Cl)s1 | i | -2% | i | 10% | 10% | i | . | . | . | .
Cc1ccc(NS(=O)(=O)c2ccc(OCC(=O)Nc3cccc([N+](=O)[O-])c3)c(C)c2)cc1 | i | -20% | ? | 11µM* | ? | i | -78% | -25% | 10% | 37%
O=C(/C=C/c1ccccc1Cl)NCc1ccccc1 | i | -14% | i | -1% | 39% | i | . | . | . | .
Cc1ccccc1NCc1ccc(O)c2ncccc12 | ? | -41% | i | 10µM* | ? | i | ? | ? | 5.8µM* | 26%
CN1c2ccc(Cl)cc2-c2nc(SCC(=O)NCc3ccccc3)ncc2S1(=O)=O | i | -15% | i | -8% | 7% | i | . | . | . | .
COC(=O)c1ccc(OC)c(CSc2nnc(COc3ccc(Cl)cc3)o2)c1 | ? | -7% | i | -4% | -18% | i | . | . | . | .
CC(=O)NCCNC(=O)c1cnn(-c2nccc(-c3cc(C)sc3C)n2)c1C | . | . | i | . | . | . | . | . | . | .
Cc1cc2c(F)c(Oc3ncnn4cc(OC[C@@H](C)O)c(C)c34)ccc2[nH]1 | . | . | . | . | 51% | . | . | . | . | .
Cc1ccc(Cc2c(-c3cccc(Cl)c3)nc3ccc(C)cn23)cc1 | i | -10% | ? | 10µM* | -36% | i | 18µM* | ? | ? | 55%
CC(=O)c1ccc(N2CCN(c3nc4c(S(=O)(=O)c5ccc(C)c(C)c5)nnn4c4ccc(Cl)cc34)CC2)cc1 | i | 5% | i | 10% | -5% | i | . | . | . | .
O=C(NCCCN1CCOCC1)c1ccc(/C=C2\Oc3ccccc3N(Cc3ccccc3F)C2=O)cc1 | i | -87% | ? | 3% | . | i | . | . | . | .
O=C1NC(Cc2ccc(O)cc2)c2nc3cc(F)c(F)cc3c(=O)n2-c2cc3ccccc3cc21 (stereo not drawn) | i | -20% | . | 16µM* | ? | ? | ? | ? | ? | 62%
Cc1cc(C)cc(NC(=O)CN(C)S(=O)(=O)c2ccc3c(c2)CCC(=O)N3)c1 | i | 7% | i | -7% | -4% | i | . | . | . | .
CCc1ccccc1NC(=O)c1cc(S(=O)(=O)N2CCc3ccccc32)ccc1F | i | 0% | i | ? | -16% | i | . | . | . | .
CC1CCc2[nH]c3ccc(C(=O)N4CCCC(C(F)(F)F)C4)cc3c2C1 (stereo not drawn) | ? | 8% | i | 14µM* | 6% | i | ? | ? | 21µM* | 58%
COc1ccc(S(=O)(=O)Nc2ccc(F)c(F)c2)cc1Cl | i | -39% | i | 10µM* | -8% | i | -19% | -6% | -11% | 7%
Oc1c(Cl)cc(CN2CCOCC2)c2cccnc12 | i | -49% | ? | 2.5µM* | . | ? | ? | ? | ? | 6%
O=C(Oc1c(CN2CCOCC2)cc(Cl)c2cccnc12)c1ccccc1 | ? | 2.8µM* | 11µM* | 2.8µM* | 8.9µM* | ? | -6% | ? | ? | 4%
CCOc1ccc(C(CN2CCOCC2)C(C)=O)cc1OC (stereo not drawn) | ? | -102% | i | 2.5µM* | ? | ? | ? | 16µM* | 16µM* | ?
O=C1c2cc(Cl)ccc2-c2c(O)cc(Cl)cc21 | ? | -15% | i | 11µM* | ? | ? | 12µM* | ? | 8.2µM* | 27%
COc1ccccc1N1CCN(C(=O)Cn2ncc3c(=O)oc4ccc(C)cc4c32)CC1 | i | -21% | . | -7% | . | i | . | . | . | .
CC(=O)c1ccc(NC(=O)COC(=O)c2c3c(nc4ccccc24)/C(=C\c2cccs2)CCC3)cc1 | 16µM* | -37% | i | 1.8µM* | ? | i | 6.5µM* | ? | 1.5µM* | 27%
CC(=O)c1cccc(-c2ccc3c(c2)C(C)(Cc2ccccc2F)C(=O)N3)c1 (stereo not drawn) | i | -32% | ? | -24% | ? | i | . | . | . | .
